TIM10 inh – TIM10 yeast growth inhibition | S. cerevisiae TIM10 strain growth, BacTiter-Glo luminescence, 24 h | inhibition, % at 10 µM | 330,000 compounds, 1.4% hits | AID 463195;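 active = inhibition of 40% or more at the single tested concentration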;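 also: wild-type TIM10 isogenic control strain grown at permissive 25 °C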
PfHsp90 yeast 2 – growth inhibition of yeast expressing Plasmodium Hsp90; S. cerevisiae expressing PfHsp90, BacTiter-Glo ATP, 48 h; yeast lacking PDR1 and PDR3 efflux regulators; inhibition, % at 9.4 µM; 310,000 compounds, 0.32% hits; AID 504621;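 active = every replicate shows inhibition above about 80%, whatever the replicate mean, limit read from the data; inconclusive = mean inhibition reaches the set limit but some replicate falls short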;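 also: 0% = DMSO neutral controls and 100% = 20 µM radicicol positive controls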
SKKanGAS inh – SKKanGAS growth inhibition; inhibition, % at 7.5 µM; S. pyogenes SKKanGAS, kanamycin growth, BacTiter-Glo, 6 h; 300,000 compounds, 1.3% hits;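 active = mean replicate score, as percent of positive control median, at least 50; inconclusive = mean below 50 but one replicate at or above 50; inactive = mean and every replicate below 50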;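 also: strain carries kanamycin resistance gene driven by streptokinase promoter and grows in 40 µg/ml kanamycin; loss of luminescence reflects streptokinase promoter inhibition or plain growth inhibition; 0% = median of DMSO wells and 100% = positive control at its reference dose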
tim23-1 inh – growth inhibitors of tim23-1 mutant yeast. S. cerevisiae tim23-1 growth, BacTiter-Glo luminescence, 24 h. inhibition, % at 20 µM. 330,000 compounds, 1.3% hits. AID 463212;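 active = growth inhibition of the mutant yeast at or above 50%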;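 also: temperature-sensitive mutant grown at 25 °C; plate controls were DMSO-treated mutant yeast for no effect and medium wells lacking yeast for full effect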
Calb FLC – C. albicans growth modulation with fluconazole. growth inhibition, % (test concentration not listed). C. albicans CaCi-2 (fluconazole-resistant clinical isolate) + fluconazole, Alamar Blue growth, 48 h. AID 1979. 300,000 compounds, 0.57% hits;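 active = growth inhibition above about 58% in most replicates, limit read from the data, passing the limit was not always enough; inconclusive = exactly half the replicates above a set limit; inactive = most replicates below a set limit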;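 also: all wells also contain fluconazole at 8 µg/ml as a sub-toxic cotreatment; 0% = median of DMSO wells and 100% = median of geldanamycin control wells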
tim10-1 inh – tim10-1 yeast growth inhibition | S. cerevisiae tim10-1 ts strain growth, BacTiter-Glo, 24 h | inhibition, % at 20 µM | 330,000 compounds, 2.2% hits | AID 463190;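 active = inhibition of at least 40%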;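 also: mutant grown at 25 °C; 0% = DMSO wells with yeast and 100% = wells holding no yeast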
tim10-1 confirm – tim10-1 yeast growth inhibition, confirmed; shares compounds with tim10-1 inh; S. cerevisiae tim10-1 ts strain growth, BacTiter-Glo, 24 h; inhibition, % at 20 µM; 7,400 compounds, 56% hits; AID 463213;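 active = inhibition of yeast growth at or above a set limit in either of two repeat tests at 20 µM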;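 also: tim10-1 mutant grown at permissive 25 °C to find synthetic lethal compounds; 0% = DMSO yeast wells and 100% = medium wells without yeast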
TIM10 conf – TIM10 yeast growth inhibition, confirmed; inhibition, % at 10 µM; 4,600 compounds, 63% hits; shares compounds with TIM10 inh; S. cerevisiae tim10 strain growth, BacTiter-Glo luminescence, 24 h;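 active = inhibition of yeast growth at or above a set limit in either of two replicates at 10 µM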;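 also: this counterscreen used the strain with wild-type TIM10; 0% = yeast with DMSO and 100% = medium wells lacking yeast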
tim23-1 conf – tim23-1 yeast growth inhibition, confirmed | shares compounds with tim23-1 inh | S. cerevisiae tim23-1 growth, BacTiter-Glo luminescence, 24 h | inhibition, % at 20 µM | 4,400 compounds, 83% hits;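 active = inhibition above about 39% in either of two replicate wells at 20 µM, limit read from the data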;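 also: temperature-sensitive tim23-1 mutant grown at 25 °C; 0% = DMSO wells with yeast and 100% = medium wells without yeast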
Numbers without * were called inactive. Sampled rows, rich in hits. Any-hit rate of the full collection: about 4.7%.

Cc1ccc(C(=O)c2coc3c2C(=O)C(=O)c2ccccc2-3)cc1 was read as TIM10 inh 96.6*, PfHsp90 yeast 2 141.4*, SKKanGAS inh 8.6, tim23-1 inh 85.3*, Calb FLC 79.7*, tim10-1 inh 93.4*, tim10-1 confirm 93.7*, TIM10 conf 95.8* and tim23-1 conf 94.8*.
CCCCOc1ccc(C(=O)CCN2CCCCC2)cc1 was read as TIM10 inh 3.8, PfHsp90 yeast 2 5.0, SKKanGAS inh -5.0, tim23-1 inh 50.0*, tim10-1 inh 46.6*, tim10-1 confirm 16.6 and tim23-1 conf 66.5*.
Screening CC1=C(C(=O)O)N2C(=O)C(NC(=O)c3ccccc3Cl)C2SC1 (stereo not given) returned TIM10 inh -3.3, PfHsp90 yeast 2 -6.6, SKKanGAS inh 7.4, tim23-1 inh 4.7, Calb FLC 1.2 and tim10-1 inh 6.5.
`CNc1nc(N)c([N+](=O)[O-])c(Nc2cccc(F)c2)n1` gave TIM10 inh 66.6*, PfHsp90 yeast 2 12.0, SKKanGAS inh -4.0, tim23-1 inh 80.5*, Calb FLC 14.8, tim10-1 inh 52.4*, tim10-1 confirm 48.0*, TIM10 conf 79.2* and tim23-1 conf 79.0*.
`Cc1cccnc1Nc1nc(-c2ccc(O)cc2O)cs1` gave TIM10 inh 30.6, PfHsp90 yeast 2 -19.6, SKKanGAS inh 12.7, tim23-1 inh 88.4*, Calb FLC -8.8, tim10-1 inh 43.7*, tim10-1 confirm 28.4 and tim23-1 conf 52.5*.
Screening c1ccc(-c2nc(NC3CCCC3)c3ccccc3n2)cc1 returned TIM10 inh 41.3*, PfHsp90 yeast 2 14.6, SKKanGAS inh -5.8, tim23-1 inh 53.2*, Calb FLC 14.9, tim10-1 inh 45.8*, tim10-1 confirm 35.8*, TIM10 conf 17.1 and tim23-1 conf 67.5*.
Screening CSC1=NSC2=NC(=O)/C(=C\c3coc4ccccc4c3=O)C(=N)N12 returned PfHsp90 yeast 2 -6.2.
Screening N/C(Cc1cccs1)=N\OC(=O)COc1ccccc1Cl returned TIM10 inh 21.8, PfHsp90 yeast 2 23.0, SKKanGAS inh 13.4, tim23-1 inh 20.0, Calb FLC -7.0 and tim10-1 inh 35.7.
For CN(C)c1ccc(-n2cccc2/C=C/[N+](=O)[O-])cc1 the results were TIM10 inh 92.0*, PfHsp90 yeast 2 107.3*, SKKanGAS inh -6.3, tim23-1 inh 89.5*, Calb FLC -34.0, tim10-1 inh 86.5*, tim10-1 confirm 86.1*, TIM10 conf 94.7* and tim23-1 conf 78.2*.
`O=C(Nc1cccc(F)c1)c1c(O)c2ccccc2[nH]c1=O` gave TIM10 inh -24.6, PfHsp90 yeast 2 -2.1, SKKanGAS inh 2.0, tim23-1 inh -1.7, Calb FLC 12.4 and tim10-1 inh -30.1.
For COC(=O)C1=CN(c2ccc(F)cc2)C=C(C(=O)OC)C1c1ccc(O)cc1 the results were TIM10 inh 20.2, PfHsp90 yeast 2 -4.8, SKKanGAS inh 2.7, tim23-1 inh -4.8, Calb FLC 1.1 and tim10-1 inh 1.8.
For O=C(CN1C(=O)NC2(CCCCCC2)C1=O)NCCc1ccc(F)cc1 the results were TIM10 inh 1.7, PfHsp90 yeast 2 -5.4, tim23-1 inh -8.6 and tim10-1 inh -4.5.
Cc1ccc([N+](=O)[O-])cc1NC(=O)C1CCN(S(C)(=O)=O)CC1 was read as TIM10 inh 4.2, PfHsp90 yeast 2 -18.5, SKKanGAS inh -3.7, tim23-1 inh 8.5, Calb FLC -4.9 and tim10-1 inh -0.8.
`Oc1c(Br)cc(Br)cc1C=NCc1ccccc1` gave TIM10 inh 58.6*, PfHsp90 yeast 2 95.8*, SKKanGAS inh 27.6, tim23-1 inh 84.9*, Calb FLC -9.7, tim10-1 inh 55.3*, tim10-1 confirm 39.5*, TIM10 conf 32.6* and tim23-1 conf 90.1*.
For Cc1ccccc1NC(=O)CSc1nc2c(c(-c3ccco3)c1C#N)CCCC2 the results were TIM10 inh 4.6, PfHsp90 yeast 2 -8.3, SKKanGAS inh 6.8, tim23-1 inh 2.2, Calb FLC 1.1 and tim10-1 inh 12.6.
Cc1cc(C(=O)CN2C(=O)C(=O)N(C3CCCC3)C2=O)c(C)n1CCc1ccc(F)cc1 was read as TIM10 inh 0.3, PfHsp90 yeast 2 -5.6, tim23-1 inh 19.7 and tim10-1 inh 9.3.
Screening N#C/C(=C\c1ccccc1[N+](=O)[O-])C(=O)NC1CCCCC1 returned TIM10 inh 72.4*, PfHsp90 yeast 2 -19.4, SKKanGAS inh 2.1, tim23-1 inh 75.7*, Calb FLC 4.1, tim10-1 inh 75.0*, tim10-1 confirm 84.2*, TIM10 conf 83.2* and tim23-1 conf 73.3*.
Screening C=CCN=C1S/C(=C\N(C)C)C(=O)N1S(=O)(=O)c1ccc(C)cc1 returned TIM10 inh -3.8, PfHsp90 yeast 2 -2.9, tim23-1 inh 15.1 and tim10-1 inh 16.7.
CC1(C)C(CSc2nc3ccccc3[nH]2)C1(Cl)Cl (stereo not given) was read as TIM10 inh 34.7, PfHsp90 yeast 2 -3.6, SKKanGAS inh 0.1, tim23-1 inh 57.3*, Calb FLC 9.4, tim10-1 inh 45.4*, tim10-1 confirm 24.6 and tim23-1 conf 60.1*.
Screening Cn1nc(C(=O)NCC2COc3ccccc3O2)c2ccccc2c1=O (stereo not given) returned TIM10 inh 13.1, PfHsp90 yeast 2 -4.8, tim23-1 inh 25.9 and tim10-1 inh 21.8.
For CCCOc1ccc(N2C(=O)CC(SCC(N)C(=O)OCC)C2=O)cc1 (stereo not given) the results were TIM10 inh 4.0, PfHsp90 yeast 2 11.1, SKKanGAS inh 0.2, tim23-1 inh 2.8, Calb FLC 8.8 and tim10-1 inh 5.2.
`O=S(=O)(Nc1ccc(-c2nc3ccccc3o2)cc1)c1ccccc1` gave TIM10 inh 52.3*, PfHsp90 yeast 2 -114.6, SKKanGAS inh 7.9, tim23-1 inh 61.4*, Calb FLC 22.6, tim10-1 inh 46.7*, tim10-1 confirm 40.2*, TIM10 conf 36.0* and tim23-1 conf 52.8*.
For N#C/C(=C\c1ccc(F)c(Br)c1)C(=O)NC1CC1 the results were TIM10 inh 44.2*, PfHsp90 yeast 2 33.9, SKKanGAS inh 3.2, tim23-1 inh 84.1*, Calb FLC 4.0, tim10-1 inh 47.8*, tim10-1 confirm 45.9*, TIM10 conf 58.1* and tim23-1 conf 74.0*.

Compound activity (PubChem)
